Assay results reported in the supplement of paper PMC6555819.

What was measured:
Experiment in all cases: PBM binding z-score (relative to random genomic background probes); higher = stronger binding; sequences stand for … in GC…GCGATTGACAGCGTAGAATGAAGG
[1] = system: FXR:RXRa (NR concentration 270 nM, RXRa partner concentration 90 nM)
In short: (§1)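 The probes on custom Agilent 4×180K protein-binding microarrays were double-stranded, with 34-nt variable regions bearing direct-repeat seeds, single-nucleotide variants, half-site ablations and random human genomic background sequences. Incubation lasted 1 h with ligand-free nuclear receptor dimers in PBS pH 7.4, 2% milk, 0.02% Triton X-100, 1 mM DTT, 0.2 mg/mL BSA and 0.4 mg/ml salmon testes DNA. Antibodies against each partner (one per run) detected bound dimers, and fluorescence scans were regression-normalized. Binding z-scores take the random background probes as reference.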

[2] = system: LXRa:RXRa (NR concentration 270 nM, RXRa partner concentration 90 nM)
In short: as §1

[3] = system: LXRa homodimer (NR concentration 270 nM)
In short: as §1

[4] = system: LXRb:RXRa (NR concentration 270 nM, RXRa partner concentration 90 nM)
In short: as §1

[5] = system: LXRb homodimer (NR concentration 270 nM)
In short: as §1

[6] = system: PPARa:RXRa (NR concentration 270 nM, RXRa partner concentration 90 nM)
In short: as §1

[7] = system: PPARg:RXRa (NR concentration 180 nM, RXRa partner concentration 90 nM)
In short: as §1

[8] = system: PPARg:RXRa 270nM:90nM, anti-RXR (NR concentration 270 nM, RXRa partner concentration 90 nM)
In short: as §1

[9] = system: PPARg:RXRa 30nM:10nM, anti-RXR (NR concentration 30 nM, RXRa partner concentration 10 nM)
In short: as §1

[10] = system: PPARg:RXRa 90nM:30nM, anti-RXR (NR concentration 90 nM, RXRa partner concentration 30 nM)
In short: as §1

[11] = system: PPARg:RXRa DBDmut IVT, anti-RXR (DBD mutation: RXRa K156A/R161A, NR concentration 270 nM, RXRa partner concentration 90 nM)
In short: as §1

[12] = system: PPARg:RXRa IVT, anti-PPARg (NR concentration 270 nM, RXRa partner concentration 90 nM)
In short: as §1

[13] = system: PPARg DBDmut:RXRa IVT, anti-PPARg (DBD mutation: PPARg1 K132A/R137A, NR concentration 270 nM, RXRa partner concentration 90 nM)
In short: as §1

[14] = system: PPARg DBDmut IVT, anti-PPARg (DBD mutation: PPARg1 K132A/R137A, NR concentration 270 nM)
In short: as §1

[15] = system: PPARg homodimer (NR concentration 180 nM)
In short: as §1

[16] = system: PXR:RXRa (NR concentration 270 nM, RXRa partner concentration 90 nM)
In short: as §1

[17] = system: PXR homodimer (NR concentration 270 nM)
In short: as §1

[18] = system: RARa:RXR (NR concentration 270 nM, RXRa partner concentration 90 nM)
In short: as §1

[19] = system: RARa homodimer (NR concentration 270 nM)
In short: as §1

[20] = system: RARb:RXRa (NR concentration 270 nM, RXRa partner concentration 90 nM)
In short: as §1

| Sequence | PBM binding z-score [1] | PBM binding z-score [2] | PBM binding z-score [3] | PBM binding z-score [4] | PBM binding z-score [5] | PBM binding z-score [6] | PBM binding z-score [7] | PBM binding z-score [8] | PBM binding z-score [9] | PBM binding z-score [10] | PBM binding z-score [11] | PBM binding z-score [12] | PBM binding z-score [13] | PBM binding z-score [14] | PBM binding z-score [15] | PBM binding z-score [16] | PBM binding z-score [17] | PBM binding z-score [18] | PBM binding z-score [19] | PBM binding z-score [20] |
| --- | --- | --- | --- | --- | --- | --- | --- | --- | --- | --- | --- | --- | --- | --- | --- | --- | --- | --- | --- | --- |
| CAAACTAGGTCAAGAAAGGTCAAAGTCGAATGAC | 7.13 | 7.84 | 7.14 | 6.98 | 2.48 | 6.35 | 8.96 | 7.74 | 5.91 | 7.85 | 8.14 | 8.39 | 1.43 | 1.46 | 4.85 | 6.73 | 3.25 | 7.01 | 3.23 | 5.44 |
| AACTCTAGGTAAAGATAGTTCAGTGAATGCAAAT | 0.28 | 3.96 | 0.498 | 0.633 | -0.176 | 0.465 | 0.601 | 0.353 | 0.0247 | 0.245 | 2.43 | 1.47 | 1.03 | 0.24 | 0.547 | 0.755 | 0.513 | 0.462 | 0.929 | 0.576 |
| CCTGCTAGGTCATGGTGAGCTAATCTACAGTATG | 3.57 | 2.37 | -0.17 | 1.56 | -0.467 | 3.41 | 2.55 | 2.76 | 0.872 | 1.78 | 4.15 | 3.71 | 1.17 | 0.341 | 0.897 | 1.14 | -0.321 | 2.29 | -0.0406 | 3.77 |
| TCATATAGGTAAAAGGTGATAGTCGGTGTGGTAA | 1.41 | 1.28 | 0.217 | 1.35 | 0.351 | 4.6 | 8.06 | 7.95 | 8.2 | 8.56 | 5.2 | 4.18 | 1.26 | 1.38 | 1.66 | 0.875 | 0.988 | 1.84 | 1.85 | 1.17 |
| AGTCAAAGTTCCGGACGAGGTAACGTAAAGCACG | -0.0931 | -0.354 | -0.166 | -0.301 | -0.695 | -0.0739 | 0.679 | 0.221 | -0.0701 | 0.189 | -0.341 | 0.284 | 0.0206 | -0.236 | -0.335 | -0.34 | -0.452 | 0.0687 | -0.122 | 0.265 |
| CGAACTAGGTCCTCCAGGACAGTGAATACATTGA | -0.16 | -0.319 | -0.274 | -0.492 | -0.593 | 0.0563 | 0.755 | 0.537 | -0.117 | 0.278 | 3.46 | 2.42 | 0.246 | -0.00333 | -0.188 | -0.555 | -0.316 | -0.262 | -0.913 | -0.0568 |
| AGTCAAAGTTCATCTAGTTAACGTAAGATATGCT | 6.78 | 6.1 | 5.42 | 3.68 | 2.06 | 4.77 | 6.49 | 5.96 | 3.55 | 5.46 | 0.113 | 2.78 | 1.61 | 1.25 | 3.6 | 5.26 | 9.11 | 3.45 | 2.15 | 4.85 |
| ACAGACAGGAGAGTGAAGGTAACTCAGCTGGACG | 0.399 | -0.127 | -0.128 | 0.0952 | 0.885 | 0.0627 | 0.928 | 0.616 | 0.213 | 0.343 | -0.0669 | 0.0769 | 0.725 | 0.294 | 0.433 | 0.0985 | 0.114 | 0.228 | 0.297 | 0.198 |
